# The supplement of paper PMC6555819
# Experiments:
# Assay in all cases: PBM binding z-score (relative to random genomic background probes); higher = stronger binding; sequences stand for … in GC…GCGATTGACAGCGTAGAATGAAGG
# [1] = test system: FXR:RXRa (NR concentration 270 nM, RXRa partner concentration 90 nM)
# How it was run: (§1)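 The probes on custom Agilent 4×180K protein-binding microarrays were double-stranded, with 34-nt variable regions bearing direct-repeat seeds, single-nucleotide variants, half-site ablations and random human genomic background sequences. Incubation lasted 1 h with ligand-free nuclear receptor dimers in PBS pH 7.4, 2% milk, 0.02% Triton X-100, 1 mM DTT, 0.2 mg/mL BSA and 0.4 mg/ml salmon testes DNA. Antibodies against each partner (one per run) detected bound dimers, and fluorescence scans were regression-normalized. Binding z-scores take the random background probes as reference.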
# [2] = test system: LXRa:RXRa (NR concentration 270 nM, RXRa partner concentration 90 nM)
# How it was run: as §1
# [3] = test system: LXRa homodimer (NR concentration 270 nM)
# How it was run: as §1
# [4] = test system: LXRb:RXRa (NR concentration 270 nM, RXRa partner concentration 90 nM)
# How it was run: as §1
# [5] = test system: LXRb homodimer (NR concentration 270 nM)
# How it was run: as §1
# [6] = test system: PPARa:RXRa (NR concentration 270 nM, RXRa partner concentration 90 nM)
# How it was run: as §1
# [7] = test system: PPARg:RXRa (NR concentration 180 nM, RXRa partner concentration 90 nM)
# How it was run: as §1
# [8] = test system: PPARg:RXRa 270nM:90nM, anti-RXR (NR concentration 270 nM, RXRa partner concentration 90 nM)
# How it was run: as §1
# [9] = test system: PPARg:RXRa 30nM:10nM, anti-RXR (NR concentration 30 nM, RXRa partner concentration 10 nM)
# How it was run: as §1
# [10] = test system: PPARg:RXRa 90nM:30nM, anti-RXR (NR concentration 90 nM, RXRa partner concentration 30 nM)
# How it was run: as §1
Sequence,PBM binding z-score [1],PBM binding z-score [2],PBM binding z-score [3],PBM binding z-score [4],PBM binding z-score [5],PBM binding z-score [6],PBM binding z-score [7],PBM binding z-score [8],PBM binding z-score [9],PBM binding z-score [10]
ATACCAAGGGGATCGTGAGGTCGTTGATACTAAC,0.492,0.487,0.291,1.26,-0.272,0.97,0.267,-0.0276,-0.375,-0.365
TCGAGTAGGTTAGGGTCATTCAGAATGGCGTCGA,4.57,3.41,0.537,3.62,-0.146,4.66,3.15,4.16,2.2,3.52
GGAGACAGGTGAAACGCAGGTAACTCAGGGTGGC,0.0373,0.224,-0.296,-0.0924,-0.712,1.03,0.617,0.0474,-0.768,-0.000912
TCTGCTAGGTCAACGATGGTCAGCTAGTCTGCTA,3.29,2.53,-0.369,1.39,-0.445,3.44,2.46,2.9,1.75,2.53
ATCGAAAGATCGAGGTGAGTATAGAGAAAGGGAA,0.0424,0.111,-0.321,-0.262,-0.23,0.469,0.553,0.362,0.533,0.418
TCGTGTAGATCAAAGGTTAAGAAAGCCGAAGCCT,1.91,1.98,0.381,1.83,0.049,3.91,5.73,6.47,5.88,6.62
CGAACTAGGTCAGAACAAGACAGTGAAGGATGAT,0.848,0.591,-0.0962,0.588,-0.311,3.32,5.7,4.3,2.01,3.41
CCGAGTAGGTTATGTGGCATTCAGGCAACGGTGA,0.192,0.353,0.0932,0.0215,-0.284,0.798,0.853,1.85,-0.095,0.651
GGAACGAGGGCACGTTGATAGCAGAGTTTGATGG,0.419,0.105,-0.441,0.08,-0.424,1.67,1.7,1.56,0.331,1.19
GCGACTGGGGCAAAGCAAGTTACCATAAGGTTGG,-0.106,-0.224,-0.376,-0.3,-0.665,0.868,0.964,1.1,-0.269,0.301
CGAACTAGGTCAGAACAGGACAGTGATGGATGAT,1.29,0.678,0.233,0.327,-0.482,2.91,5.11,4.36,2,3.37
CAAACTAGGTCAAGGTCGAAGTCGGTTTGTGCCA,4.68,3.03,0.706,2.37,-0.00931,5.05,8.77,7.1,5.52,7.19
ACAGACAGGTGAGTGGAGGTAACTCAGCTGGACG,0.578,0.206,-0.47,-0.13,-0.275,0.431,0.557,-0.0456,-0.0591,0.000165
ACTTACGGGTCAACGAGGTTATAGGACGCGTATA,5.95,5.07,0.89,4.43,0.538,5.78,5.7,5.53,2.04,4.25
TCTATTAGTTGATTAGGGGAACCGAAACAGCGGA,0.954,0.771,0.585,0.845,1.38,0.915,0.0434,2.05,4.11,2.94
AGAATGAGGGCAATGAGTTGATAGCACGGGTGGC,0.728,0.505,-0.515,-0.0914,-0.286,1.91,1.79,1.42,0.0297,0.697
TCATATATGTAAATGCTAGGTGAAAGTCCGATCT,0.494,0.5,0.273,0.561,0.139,0.627,0.741,1.86,3.23,2.59
CTCGAAAGGTCGGTTAAGGTGAGTATACGGATAA,3.06,2.1,0.202,1.84,0.111,3.04,0.591,1.48,0.313,0.943
CCGACTGGGGCATAATGTTACCATAAGCCAGCCC,-0.414,-0.333,-0.335,-0.186,-0.735,0.127,1.15,1.01,-0.289,0.632
TCATATAGGTGAAGGTGAAAGTCGAACGATATGA,0.452,0.703,-0.543,0.713,-0.39,3.24,5.02,5.16,4.73,4.96
GCTTGTAGATCAAGGTTAAGAAGGACTAAGCTAA,0.204,0.416,-0.49,0.546,-1.11,1.38,0.945,2.08,0.323,1.79
CCAGACAGGTGAAAGGTAACGCAGTCTGGTACGC,0.748,0.83,-0.423,0.898,-0.326,3.57,5.87,6.19,4.19,6.4
AGTCAAAGTTCATCTAGGCAACGTAAGATATGCT,6.17,6.15,4.67,3.78,1.77,4.92,6.47,6.11,3.4,5.44
AATATTAGTTGAGACGAGGGCAACCGATAGGTTG,0.383,0.45,0.595,0.306,0.174,0.507,0.897,0.51,0.0399,0.408

Sequence,PBM binding z-score [1],PBM binding z-score [2],PBM binding z-score [3],PBM binding z-score [4],PBM binding z-score [5],PBM binding z-score [6],PBM binding z-score [7],PBM binding z-score [8],PBM binding z-score [9],PBM binding z-score [10]
ATAACGAGGGCACGCTGAGTTGATAGCAGAGTAG,0.657,1.11,-0.0272,0.34,0.00771,2.24,2.45,1.88,0.803,1.22
CTAGACAGGTGAGAAGGTAACTCAGCCTCGATTA,-0.0745,-0.0361,-0.246,-0.171,-0.733,0.677,0.508,0.818,0.0715,0.577
TAGCCTAGGTCATGCGGGCCAGGATAGTGTCGGC,3.94,2.96,0.218,1.4,-0.35,3.42,2.26,2.41,0.605,1.56
TCTTGTAGATCAAGCAGGTGAAGAAAGCCTGAGT,0.239,0.182,-0.332,-0.145,-0.467,0.527,-0.404,1.19,2.61,2.07
GATAAAGGGTCAAGGCCAGAGTACGCGTATTGAT,7.29,5.43,0.637,4.49,0.548,6.28,6.56,6.32,3.17,5.23
CAAACTAGGTCACGACAGGTCAAAGTCGAATGAC,6.86,7.66,5.39,6.7,0.955,6.08,9.79,7.85,6.54,8.02
CGTGCAAGGTCAAAGGTCAGTGAAGAGATGACGG,8.16,6.9,3.14,6.7,1.86,7.4,10.9,9.02,7.56,9.38
CAAACTAGGTCAAAGGTCTAAGTCGAGCCAACCA,5.29,4.37,0.54,3.21,0.734,6.51,12,10,9.99,11.8
GCAGACAGGTGAAACGCAGGTAACGCAGGGTGGC,-0.151,-0.229,-0.631,-0.357,-1.09,0.749,0.665,-0.038,-0.74,-0.0828
ACTTATGGGTCAACGAGGTTATAGCACGCGTATA,5.3,4.47,0.915,3.85,0.967,5.33,6.12,5.78,2.91,5.01
CGAACTAGGTCATCCAAGACAGTGAATACATTGA,4.2,2.37,0.551,2.26,0.197,4.78,8.08,6.67,4.23,5.9
CTACCAAGGTGAACCAGGTCGTTGATTACTATTC,0.862,1.52,-0.0698,1.8,-0.718,2.61,1.19,1.54,0.0677,0.58
ACTAGCAGGCCAAGTTTGGGTCACTCAGACAAAG,-0.039,0.195,-0.331,0.306,-1.05,1.27,0.233,0.225,-0.237,-0.185
CCTCGGAGGCCAGAAGGTCAGAGCTGTCCGCTTT,1.46,1.39,-0.337,0.993,-0.99,1.97,-0.665,1.19,-0.826,0.521
ATCTCTAGGTAACAAGTTCAGTGCAAGAGAGGAC,0.558,0.749,0.739,0.611,0.89,1.5,1.32,1.86,0.692,1.45
CAAACTCGGTCACAGAGGTCAAAGTCCGTGCGTA,5.99,6.29,7.24,5.29,2.04,5.72,5.27,6.24,3.25,5.58
ATCTGTAGGTTACATCCGGGTCATTCAGGCTATG,1.94,4.67,1.97,2.81,1.35,3.22,1.98,2.56,0.963,1.83
TCATATAGGTAAAAGATGAAAGTCGGTGTGGTAA,0.736,1.17,-0.031,1.03,0.134,2.6,3.49,4.9,5.17,5.29
ACTAGCAGGCCAAGTTTGGGGCACTCAAACAAAG,-0.415,-0.546,-0.667,-0.397,-1.03,-0.148,-0.208,-0.509,-0.663,-0.441
GGAACGAGGCCATTCGAGTTGATAGCATGGCGAT,0.572,0.106,-0.48,-0.483,-0.846,0.013,0.591,0.257,-0.557,-0.163
TAGCCTAGGTCAGAACGGGCCAGTATACGCTATA,1.13,0.618,-0.471,0.47,-0.65,1.31,0.763,0.742,-0.161,0.153
TCTCCGAGGACACGAAGGTCAGAGCTTTCCAGAG,1.91,0.842,0.15,0.919,-0.353,2.09,0.489,1.61,2.34,2
CCTTACGGGTCACGAGGTTATAGGACGACGAGCG,6.8,4.66,0.193,3.75,-0.117,5.93,7.51,6.72,3.51,5.65
CCTGCTAGGTCATGGTCAGCTACTCTACAGTATG,3.3,2.34,0.256,1.42,-0.441,3.16,2.56,2.72,0.637,1.67
